Compound activity deposited in PubChem BioAssay by National Center for Advancing Translational Sciences (NCATS).
Sm TGR block = blocks Schistosoma mansoni thioredoxin glutathione reductase; Q962Y6; purified TGR, DTNB reduction, TNB absorbance 405 nm; Potency, µM (top dose mostly 114 µM), most hits filed as inhibitors; actives 3% (n = 360,000); AID 485364; further: nearly all actives have a fitted effect of over 60% in size
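TGR 20 nM + NADPH 100 uM (dispensed conc.), cpd preinc 15 min RT; start with NADPH (500 uM addition) then DTNB (15 mM addition). Kinetic TNB absorbance, 405 nm filter. Four-parameter Hill fit across titration.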
Pf growth 96h = P. falciparum growth inhibition at 96 hours; P. falciparum luciferase reporter growth, 96 h; Potency, µM (titrated, usually from 28.7 µM), actives largely listed as inhibitors; actives 6.9% (n = 320,000)
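Erythrocytes infected with luciferase-expressing P. falciparum were dispensed at 2% hematocrit and 0.05% parasitemia (final), then incubated with compounds 96 hours at 37 C in 5% CO2. Luminescence after detection reagent addition reported growth.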
Pf growth 48h = P. falciparum growth inhibition at 48 hours (one generation). P. falciparum luciferase growth in erythrocytes, 48 h. Potency, µM (doses to about 28.7 µM), usual class: inhibitors. actives 5.9% (n = 310,000). AID 504832
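Luciferase-expressing P. falciparum in infected erythrocytes (2% hematocrit, 0.1% parasitemia final) in RPMI 1640/0.5% Albumax were exposed to compound for 48 hours at 37 C, 5% CO2; growth read as luminescence.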
NS1 inh = influenza NS1 inhibition; actives 0.4% (n = 270,000); Potency, µM (series often up to 46.1 µM); calls by dose curve; further: actives are rising curves; nearly all actives have a fitted effect of over 50% in size
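In this qHTS, NS1 from influenza A is expressed in budding yeast, where it slows growth. Cells are switched from glucose to 2% galactose medium (pH 6.0, -URA), treated with compound, and growth recovery is read at OD600.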
AMA1 RON2 block = disrupts binding of P. falciparum AMA1 to RON2; AlphaScreen AMA1-biotinylated RON2 peptide binding; Potency, µM (series often up to 58.2 µM), most hits filed as inhibitors; actives 0.2% (n = 360,000); further: nearly all actives have a fitted effect of over 45% in size
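AMA1 (3D7) with his tag at 25 nM final met compounds first, then biotinylated RON2 peptide at 25 nM; detection used donor plus acceptor beads, 10 µg/mL apiece, read by AlphaScreen after 30 min at room temperature.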
Each line names hits and unclear results; the compound was inactive in the other large screens; ! = not confirmed by another sample. An excerpt weighted towards active compounds, which were near 11% of everything screened. Unless noted, the call rests on the fitted dose curve; in most records, active means well fitted curve in the direction sought with a large enough effect; inconclusive means small, poorly fitted or top-dose-only effect, or another doubt; inactive means no such curve, though single readings can be large; an effect the other way counts as inactive or inconclusive.

CCn1c(SCC(=O)c2c(N)n(C3CC3)c(=O)[nH]c2=O)nnc1-c1ccccc1OC	Pf growth 96h 8.3µM, Pf growth 48h inconclusive (no result: NS1 inh)
CC1CCCCN1Cc1c(O)ccc2c(=O)c(-c3ccccc3Cl)c(C(F)(F)F)oc12 (centres undefined)	none (no result: Pf growth 96h, Pf growth 48h, NS1 inh, AMA1 RON2 block)
COc1ccc(OC)c2[nH]c(=O)c(CCNC(=O)c3cccs3)cc12	Pf growth 48h inconclusive
CCCc1nc2ccc(NC(C)=O)cc2c(=O)n1Cc1ccccc1Cl	Pf growth 48h inconclusive
COc1cc(/C=C2/CCc3ccccc3C2=O)cc(OC)c1OC	Pf growth 96h inconclusive, Pf growth 48h inconclusive, AMA1 RON2 block inconclusive
Cc1nc(-c2cc(C#N)c(Sc3ccc(Cl)cc3Cl)nc2C)cs1	Pf growth 96h inconclusive, Pf growth 48h inconclusive
Cc1cccc(NC(=S)NC2CC3CCCC(C2)N3Cc2cccs2)c1C (centres undefined)	Pf growth 96h 5.9µM, Pf growth 48h inconclusive
CNc1nc(NCc2ccc(C)cc2C)c2sccc2n1	none (no result: Sm TGR block, Pf growth 96h, Pf growth 48h, NS1 inh)
COc1ccc2oc(=O)c(NC(=O)C3CCCCC3)cc2c1	Pf growth 96h 13µM
Cc1ccc(SCC(=O)NCc2ccco2)cc1	Sm TGR block inconclusive, Pf growth 96h inconclusive, Pf growth 48h inconclusive
CNc1nc(NCc2ccccc2)c2ccccc2n1	Pf growth 96h inconclusive, Pf growth 48h 1.2µM
CCN(CC)S(=O)(=O)c1ccc(N2CCOCC2)c(NC(=O)COc2ccccc2C#N)c1	Pf growth 96h inconclusive, Pf growth 48h 12µM
CCn1c(C)cc(/C=C2\NC(=O)N(Cc3ccccc3)C2=O)c1C	Sm TGR block inconclusive, Pf growth 96h inconclusive, NS1 inh inconclusive (no result: Pf growth 48h)
COc1cc(Nc2cc(C)nc3nc(C)nn23)cc(OC)c1OC	Pf growth 48h 9.28µM
CCN1C(=NCCN2CCOCC2)N[C@@H](c2ccccc2)C(C(=O)OC)=C1C	Pf growth 96h 1.1µM!
COc1ccc(C(O)c2nc(-c3ccc(OC)c(OC)c3)cs2)cc1 (centres undefined)	none (no result: Sm TGR block, Pf growth 96h, Pf growth 48h, NS1 inh)
CCOC(=O)c1c(C)[nH]c(C)c1S(=O)(=O)N(C)CC(=O)Nc1cccc(Cl)c1C	none (no result: Pf growth 96h, Pf growth 48h, NS1 inh, AMA1 RON2 block)
CCN(CC)c1ccc2c(-c3ccc(S(=O)(=O)O)cc3S(=O)(=O)[O-])c3ccc(=[N+](CC)CC)cc-3oc2c1	AMA1 RON2 block 14µM
CCN(CC)Cc1c(O)ccc2c(=O)c(-c3ccccc3)coc12	none
Cc1cc2c(cc1C)NC(CC(=O)NCc1ccccc1)C(=O)N2 (centres undefined)	Pf growth 48h inconclusive
O=S1(=O)c2ccccc2N=NN1Cc1ccc(Cl)cc1	Sm TGR block 2.51µM (no result: Pf growth 96h)
Cc1nc2nc(SCC(=O)c3cccc([N+](=O)[O-])c3)[nH]c2cc1Br	Pf growth 96h 12µM, Pf growth 48h inconclusive, NS1 inh inconclusive
O=C(NNC(=O)c1cc2cc(OC(F)(F)F)ccc2[nH]1)c1ccc(Cl)cc1	none
COC(=O)c1cnc(N)s1	none (no result: Sm TGR block, Pf growth 96h, Pf growth 48h, NS1 inh)
Cc1nn(-c2ccccc2)c(N2CCCC2)c1/C=N/NC(=O)C1CC1	Pf growth 96h 12µM, Pf growth 48h 10µM
Cc1ccc(N(C(=O)Cn2nnc3ccccc32)C(C(=O)NCc2ccco2)c2cccnc2)cc1 (centres undefined)	Pf growth 96h inconclusive, Pf growth 48h 10µM, NS1 inh inconclusive
Cc1ccc(N2C(=O)CC(Sc3nc(C)cc(C)n3)C2=O)cc1 (centres undefined)	Pf growth 96h inconclusive
COc1ccc(C)cc1NC(=O)C1CCN(S(=O)(=O)c2cc(Br)cc3c2N(C(C)=O)CC3)CC1	none (no result: Pf growth 96h, Pf growth 48h, NS1 inh, AMA1 RON2 block)
COc1cccc(N2CCN(C3CC(=O)N(c4ccc(C)c(Cl)c4)C3=O)CC2)c1 (centres undefined)	none
CCOC(=O)c1nnn(-c2nn3nnnc3c3ccccc23)c1C	Pf growth 48h 0.93µM
COC(=O)[C@]1(Cc2ccccc2)N[C@H](CN(C)C(=O)c2ccc(C(C)(C)C)cc2)[C@@H]2C(=O)N(Cc3ccccc3)C(=O)[C@@H]21	none (no result: Sm TGR block, Pf growth 96h, Pf growth 48h, NS1 inh)
COC(=O)c1cn(C)c2ccc(S(=O)(=O)N3CCCC3)cc2c1=O	Pf growth 96h 3.7µM
CCN(CC)S(=O)(=O)c1ccc(N2CCOCC2)c(NC(=O)COc2ccccc2C)c1	Pf growth 96h 2.9µM, Pf growth 48h 1.9µM (no result: NS1 inh)
O=C(CSc1nc(=O)[nH]c2c1CCCC2)NCc1ccc(Cl)cc1	none (no result: Pf growth 96h, Pf growth 48h, NS1 inh, AMA1 RON2 block)
Cc1nc2nncn2c(N2CCN(c3ccccc3)CC2)c1C	none (no result: Pf growth 96h, Pf growth 48h, NS1 inh, AMA1 RON2 block)
O=C(Cn1c(O)c(/C=C2\C=Nc3ccc(Br)cc32)sc1=O)N1CCCC1	Pf growth 96h 11.7µM, NS1 inh inconclusive (no result: Pf growth 48h)
CC(C)C(=O)Nc1nnc(SCC(=O)NC2CC2)s1	Pf growth 96h 5.2µM
COCCNc1nc2cc(-c3ccc(F)cc3)sc2c(=O)n1C	none (no result: Sm TGR block, Pf growth 96h, Pf growth 48h, NS1 inh)
